Measured values published in PubChem BioAssay (EPA / NIEHS).
Values joined by “and” are separate entries in the source; they are usually repeats but may differ in a detail not shown here. Identical values can stand only once. Records with an inconclusive call do not appear. A structure can be active in one record and inactive in another. Active and inactive are the calls of the source. How the source made its calls, unless noted: active means hit-call score of the fitted dose curve at least 0.9, where 1 is the maximum; inactive means score below 0.9.

Experiments:
[1] = read-out: Collagen I, COL1A1 (gene 1277); assay: BSK_MyoF_CollagenI: BioMAP Diversity Plus: MyoF Assay for Collagen I Biomarker Activity (AID 2284238); details: primary human lung fibroblasts
Method in brief: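 Measured by ELISA: Collagen I from human lung fibroblasts 24 h after compound addition, analysed for signal gain with DMSO as baseline; overt toxicity read from SRB staining of parallel cultures at the same time.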

[2] = read-out: Collagen III, COL3A1 (gene 1281); assay: BSK_MyoF_CollagenIII: BioMAP Diversity Plus: MyoF Assay for Collagen III Biomarker Activity (AID 2284239); details: primary human lung fibroblasts
Method in brief: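 Multiplexed cell assay in lung fibroblasts, harvested at 24 h post-dose. Collagen III detected by ELISA, with positive-direction fitting relative to DMSO vehicle.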

[3] = CCTE_Mundy_HCI_hNP1_Casp3_7: CCTE's Caspase-Glo 3/7 Assay in human neuroprogenitor cells for Apoptosis, Mundy Lab (AID 2284240)
Method in brief: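 Apoptosis is scored by activated caspase-3/7 luminescence in WA09-derived neural progenitor cells, measured 26.5 h after chemical dosing. Values represent gain of signal relative to DMSO vehicle.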

[4] = CCTE_Mundy_HCI_hNP1_CellTiter: CCTE's Cell Titer-Glo 2 Assay in human neuroprogenitor cells for Viability, Mundy Lab (AID 2284241; active means hit-call score of the fitted dose curve at least 0.9, where 1 is the maximum)
Method in brief: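 Human neural progenitor cells (hNP1, WA09-derived) were plated on poly-L-ornithine/laminin and grown 40 to 44 hours at 37 °C, 5% CO2 before chemical addition. Twenty-four hours later, ATP was measured by CellTiter-Glo luminescence; loss of signal versus DMSO indicates reduced viability.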

[5] = read-out: Interleukin 17F (IL17F), IL17F (gene 112744); assay: BSK_BT_xIL17F: BioMAP Diversity Plus: BT Assay for Interleukin 17F (IL17F) Biomarker Activity (AID 2284243); details: primary human B cells with PBMC
Method in brief: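 Luminex readout of IL-17F secretion, 24 h; cells: human B cells with PBMC; positive-direction analysis, DMSO control.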

[6] = read-out: Actin alpha 1 (ACTA1), ACTA1 (gene 58); assay: BSK_MyoF_ACTA1: BioMAP Diversity Plus: MyoF Assay for Actin alpha 1 (ACTA1) Biomarker Activity (AID 2284244); details: primary human lung fibroblasts
Method in brief: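 Lung fibroblasts, human primary, 24 h compound exposure → a-SMA ELISA. Positive-direction fit vs DMSO control.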

[7] = read-out: Interleukin 2 (IL2), IL2 (gene 3558); assay: BSK_BT_xIL2: BioMAP Diversity Plus: BT Assay for Interleukin 2 (IL2) Biomarker Activity (AID 2284245); details: primary human B cells with PBMC
Method in brief: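 B cell + PBMC co-culture (human primary), compound added, 24 h incubation; secreted IL-2 measured multiplexed on Luminex xMAP; gain-of-signal fit vs DMSO.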

[8] = read-out: Collagen IV, COL4A1 (gene 1282); assay: BSK_MyoF_CollagenIV: BioMAP Diversity Plus: MyoF Assay for Collagen IV Biomarker Activity (AID 2284247); details: primary human lung fibroblasts
Method in brief: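 Steps: dose human lung fibroblasts; culture 24 h; quantify Collagen IV by ELISA; fit increase versus DMSO control. Parallel SRB total-protein staining (0.1% SRB after 10% TCA fixation, 560 nm) tracks overt cytotoxicity.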

[9] = read-out: Monokine induced gamma interferon (MIG), CXCL9 (gene 4283); assay: BSK_KF3CT_MIG: BioMAP Diversity Plus: KF3CT Assay for Monokine induced gamma interferon (MIG) Biomarker Activity (AID 2284248); details: primary human keratinocytes with fibroblasts
Method in brief: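 MIG in dosed human skin co-cultures was measured by ELISA at 24 h, relative to DMSO.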

[10] = read-out: Vascular cell adhesion molecule 1 (VCAM1), VCAM1 (gene 7412); assay: BSK_BF4T_VCAM1: BioMAP Diversity Plus: BF4T Assay for Vascular cell adhesion molecule 1 (VCAM1) Biomarker Activity (AID 2284249); details: primary human bronchial epithelial cells with fibroblasts
Method in brief: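 Human bronchial epithelial cell and dermal fibroblast co-culture exposed 24 h. VCAM-1 measured by ELISA; parallel SRB total-protein staining for cytotoxicity. Fitted in positive direction relative to DMSO.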

[11] = read-out: Collagen I, COL1A1 (gene 1277); assay: BSK_hDFCGF_CollagenI: BioMAP Diversity Plus: hDFCGF Assay for Collagen I Biomarker Activity (AID 2284250); details: primary human foreskin fibroblasts
Method in brief: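 Human skin primary fibroblasts dosed with test chemical, harvested at 24 h, Collagen I quantified by ELISA; parallel SRB staining (0.1% SRB after 10% TCA fixation, 560 nm) tracked cytotoxicity.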

[12] = read-out: Interferon-inducible T-cell alpha chemoattractant (ITAC), CXCL11 (gene 6373); assay: BSK_hDFCGF_ITAC: BioMAP Diversity Plus: hDFCGF Assay for Interferon-inducible T-cell alpha chemoattractant (ITAC) Biomarker Activity (AID 2284251); details: primary human foreskin fibroblasts
Method in brief: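 Fibroblasts (human foreskin, primary) are treated with chemical, cultured 24 h, then assayed for I-TAC by ELISA. Overt toxicity is checked in parallel cultures by sulforhodamine B staining of total protein at the same time point.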

[13] = read-out: Plasminogen activator inhibitor-1 (PAI1), SERPINE1 (gene 5054); assay: BSK_KF3CT_PAI1: BioMAP Diversity Plus: KF3CT Assay for Plasminogen activator inhibitor-1 (PAI1) Biomarker Activity (AID 2284252); details: primary human keratinocytes with fibroblasts
Method in brief: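 ELISA read-out of PAI-1 taken 24 h after chemical treatment of a human skin primary co-culture of keratinocytes and foreskin fibroblasts. Increases over DMSO-treated wells defined activity.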

[14] = read-out: Monocyte Chemoattractant Protein-1 (MCP1), CCL2 (gene 6347); assay: BSK_IMphg_MCP1: BioMAP Diversity Plus: IMphg Assay for Monocyte Chemoattractant Protein-1 (MCP1) Biomarker Activity (AID 2284253); details: primary human endothelial cells with macrophages
Method in brief: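 Human venular endothelial cells co-cultured with macrophages; MCP-1 measured by ELISA 24 hours post-dose and fitted against DMSO. Cytotoxicity monitored by SRB total-protein staining in parallel cultures.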

[15] = read-out: Interleukin-8 (IL8), CXCL8 (gene 3576); assay: BSK_KF3CT_IL8: BioMAP Diversity Plus: KF3CT Assay for Interleukin-8 (IL8) Biomarker Activity (AID 2284254); details: primary human keratinocytes with fibroblasts
Method in brief: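 Using parallel SRB-stained cultures to flag overt toxicity, the study quantified IL-8 by ELISA in human keratinocyte–foreskin fibroblast co-cultures 24 h after dosing, with DMSO as negative control and baseline.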

[16] = read-out: Plasminogen activator inhibitor-1 (PAI1), SERPINE1 (gene 5054); assay: BSK_MyoF_PAI1: BioMAP Diversity Plus: MyoF Assay for Plasminogen activator inhibitor-1 (PAI1) Biomarker Activity (AID 2284256); details: primary human lung fibroblasts
Method in brief: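 In this multiplexed primary-cell system, fibroblasts from human lung received compound for 24 h before ELISA detection of PAI-1; overt toxicity was checked by SRB (0.1%, TCA-fixed, 560 nm) in parallel wells.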

CD69, CD69 (gene 969) = assay: BSK_IMphg_CD69: BioMAP Diversity Plus: IMphg Assay for CD69 Biomarker Activity (AID 2284257); details: primary human endothelial cells with macrophages
Method in brief: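 Human venular endothelial cells co-cultured with macrophages; CD69 quantified by ELISA 24 h after compound addition. Activity fitted in the positive direction relative to DMSO baseline; cytotoxicity tracked in parallel cultures via SRB total-protein staining.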

[17] = read-out: Eotaxin 3, CCL26 (gene 10344); assay: BSK_BF4T_Eotaxin3: BioMAP Diversity Plus: BF4T Assay for Eotaxin 3 Biomarker Activity (AID 2284258); details: primary human bronchial epithelial cells with fibroblasts
Method in brief: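 Co-culture of human bronchial epithelial cells and dermal fibroblasts, exposed to chemicals for 24 h versus DMSO. Eotaxin-3 quantified by ELISA; cytotoxicity checked in parallel cultures by sulforhodamine B total-protein staining.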

[18] = CCTE_Mundy_HCI_Cortical_NOG_BPCount: CCTE's Neurite Outgrowth Assay in rat cortical cells for Branch Point Count, Mundy Lab (AID 2284237)
Method in brief: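 Measured 50.33 h after dosing, this morphology endpoint uses rat primary cortical cultures labelled for betaIII-tubulin. Branch points are quantified by high-content imaging, with DMSO as negative control and baseline.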

[19] = CCTE_Mundy_HCI_Cortical_Synap_Neur_Matur_NeuronCount: CCTE's Synaptogenesis and Neurite Maturation Assay in rat cortical cells for Neuron Count, Mundy Lab (AID 2284242; active means hit-call score of the fitted dose curve at least 0.9, where 1 is the maximum)
Method in brief: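 Neuron number was scored by automated high-content imaging of Hoechst- and MAP2-labelled rat primary cortical cells. Glial growth was arrested with AraC at DIV 5, compounds were applied from DIV 7, and cultures ended at DIV 12.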

Measured: AC50

C=CC(=O)OCCC(F)(F)C(F)(F)C(F)(F)C(F)(F)C(F)(F)C(F)(F)C(F)(F)C(F)(F)F
active: [15] 16.9 µM
inactive: [1] | [2] | [3] | [4] | [5] | [6] | [7] | [8] | [9] | [10] | [11] | [12] | [13] | [14] | [15] | [16] | CD69, CD69 (gene 969) | [17]

Clc1ccc(Nc2nnc(Cc3ccncc3)c3ccccc23)cc1
inactive: [1] | [2] | [5] | [6] | [7] | [8] | [16]

O=S(=O)(O)C(F)(F)C(F)(F)C(F)(F)C(F)(F)C(F)(F)C(F)(F)C(F)(F)C(F)(F)C(F)(F)C(F)(F)F
inactive: [1] | [2] | [5] | [6] | [7] | [8] | [9] | [10] | [11] | [12] | [13] | [14] | [15] | [16] | CD69, CD69 (gene 969)
active: [12] 8.02 µM | [17] 5.78 µM and 2.59 µM

Cc1ccc(N=Nc2c(O)ccc3ccccc23)c(C)c1
inactive: [1] | [2] | [5] | [6] | [7] | [8] | [16]

CN(Cc1cnc2nc(N)nc(N)c2n1)c1ccc(C(=O)N[C@@H](CCC(=O)O)C(=O)O)cc1
inactive: all assays above

CC(C)(C)c1ccc(O)c(O)c1
active: [1] 27.4 µM | [2] 29.2 µM | [5] 26 µM | [6] 29.6 µM | [8] 16 µM | [16] 33.3 µM
inactive: [7]

COC1=CC(=O)C[C@@H](C)[C@]12Oc1c(Cl)c(OC)cc(OC)c1C2=O
inactive: [5] | [6] | [7] | [8] | [16]
active: [1] 20 µM | [2] 3.97 µM

CCCCC(CC)C(=O)OCCOCCOCCOCCOC(=O)C(CC)CCCC (stereo not given)
inactive: [1] | [2] | [5] | [6] | [8] | [16]
active: [7] 16 nM

Cc1ccc(C(=O)c2ccccc2)cc1
inactive: [1] | [2] | [5] | [7] | [16]
active: [6] 20 µM | [8] 20 µM

Oc1cc2ccccc2cc1O
inactive: [1] | [2] | [5] | [6] | [7] | [8] | [16]
